PubChem BioAssay

target: Fibroblast growth factor 2 (Homo sapiens) (UniProt P09038); assay: basic fibroblast growth factor binding to printed compounds – biochemical, small-molecule microarray, 635/667 nm fluorescence, primary screen (AID 1133); conditions: FGF2, fluorescence 635/667, higher = more signal
Sequence (P09038 whole entry, looked up): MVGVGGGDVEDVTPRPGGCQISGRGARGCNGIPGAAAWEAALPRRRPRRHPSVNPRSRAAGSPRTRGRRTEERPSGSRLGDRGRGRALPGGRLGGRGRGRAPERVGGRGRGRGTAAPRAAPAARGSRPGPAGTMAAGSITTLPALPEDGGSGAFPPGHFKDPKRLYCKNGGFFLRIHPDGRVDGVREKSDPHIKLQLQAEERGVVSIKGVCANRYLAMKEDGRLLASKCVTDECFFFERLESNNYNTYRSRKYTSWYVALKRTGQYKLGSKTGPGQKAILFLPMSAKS

Which composite z-score does the source give for `CCCNC(=O)OC[C@H]1O[C@H](CCON=C(C)CCC(=O)OC[C@H]2O[C@H](c3ccccc3)C=C[C@@H]2Oc2ccc(OC)cc2)C=C[C@@H]1Oc1ccc(OC)cc1` here?
The composite z-score was -0.273.

Which composite z-score does the source give for `COC(=O)CC=C[C@@H](C)[C@H](OCc1cccc(-c2ccccc2)c1)C1CCCCC1` here?
The composite z-score was -0.226.

For `O=C(NN=C1C[C@@H](O)[C@@H](O)[C@@H]2[C@@H]3C(=O)N(Cc4ccccc4)C(=O)[C@@H]3CC[C@@H]12)OCc1ccccc1`, which composite z-score is on record?
The composite z-score was 0.242.

For `COc1ccc(COC(=O)NN=C2C[C@@H](O)[C@@H](O)[C@@H]3[C@@H]4C(=O)N(Cc5ccccc5)C(=O)[C@@H]4CC[C@H]23)cc1`, which composite z-score is on record?
The composite z-score was -0.977.

With `COc1ccc(O[C@H]2C=C[C@@H](c3ccccc3)O[C@@H]2CON=C(C)CCC(=O)OC[C@H]2O[C@H](c3ccccc3)C=C[C@@H]2Oc2ccc(OC)cc2)cc1` as the compound, how does the composite z-score read?
The composite z-score was -0.922.

For `CCCNC(=O)OC[C@H]1O[C@H](CCON=Cc2ccc(C(=O)N3[C@H](c4ccc(C)cc4)[C@@H](C)CC[C@H]3C(=O)OC)cc2)C=C[C@@H]1Oc1ccc(OC)cc1`, which composite z-score is on record?
Its composite z-score is 0.666.

For `CCOC(=O)CCN1C(=O)[C@H]2[C@H]3[C@H](O)[C@H](O)CC(=NNC(=O)OCc4ccccc4)[C@@H]3CC[C@H]2C1=O`, which composite z-score is on record?
Its composite z-score is 0.55.

Which composite z-score does the source give for `C[C@@H](c1ccccc1)N1C(=O)[C@H]2[C@H]3[C@H](O)[C@H](O)CC(=NOCc4ccccc4)[C@H]3CC[C@H]2C1=O` here?
The composite z-score was 0.181.

For `COC(=O)CC=C[C@@H](C)[C@@H](C=NOC[C@@H](O)[C@H]1O[C@@H]2OC(C)(C)O[C@@H]2[C@H]1O)NS(=O)(=O)c1ccc(C)cc1`, which composite z-score is on record?
The composite z-score was 0.276.

Which composite z-score does the source give for `O=C(NN=C1C[C@@H](O)[C@@H](O)[C@@H]2[C@@H]3C(=O)N(C4CCCCC4)C(=O)[C@@H]3CC[C@H]12)OCc1ccccc1` here?
Its composite z-score is -0.443.

For `Cc1cc2c(nc1C)CCCCN2CC(C)ON=C[C@@H](C)[C@H](OCc1ccccc1)C(C)C` (some centres not stated), which composite z-score is on record?
The composite z-score was -1.78.

For `CCOC(=O)[C@H](CC(C)C)NC(=O)CCC1CC(OC(=O)NCc2cccc3ccccc23)CC2(CCCC(COC(=O)NCCC(C)C)O2)O1` (some centres not stated), which composite z-score is on record?
Its composite z-score is 0.92.

For `CC(C)CON=C1C[C@@H](O)[C@@H](O)[C@@H]2[C@@H]3C(=O)N(C[C@@H]4CCCO4)C(=O)[C@@H]3CC[C@@H]12`, which composite z-score is on record?
The composite z-score was -0.0796.

For `C=CC[C@@H]1C=C[C@H](ON=C(C)CCC(=O)OC[C@H]2O[C@H](c3ccccc3)C=C[C@@H]2Oc2ccc(OC)cc2)[C@@H](CO)O1`, which composite z-score is on record?
Its composite z-score is 0.121.

Which composite z-score does the source give for `CO[C@@H]1COC(=O)CC=C[C@@H](C)[C@@H]2C=C[C@H](O)[C@@H](COC(=O)CC=C[C@H]1C)O2` here?
Its composite z-score is 1.3.

For `COC(=O)[C@H](C)NC(=O)CCC1CC(OC(=O)NCc2cccc3ccccc23)CC2(CCCC(COC(=O)NCC(c3ccccc3)c3ccccc3)O2)O1` (some centres not stated), which composite z-score is on record?
Its composite z-score is 0.227.

system: not listed separately; assay: JC-1 mitochondrial potential readout, lung cancer cells – cell-based, A549, JC-1 fluorescence, basal, 24 h, 100 nL, profiling panel (AID 1138); conditions: higher = more signal;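 further: A549 lung adenocarcinoma cells under basal conditions with no added stimulus; test concentration not given here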

With `CCN1C(=O)[C@@H]2[C@H]3C(=CC[C@@H]2C1=O)C1(OCCCO1)[C@H]1O[C@H]1[C@H]3O` as the compound, how does the z-score read?
Its z-score is -2.41.

With `CCOC(=O)[C@H](Cc1ccccc1)NC(=O)CCC1CC(OC(=O)NCCc2ccc(F)cc2)CC2(CCCC(COC(=O)NCCc3ccccc3OC)O2)O1` (some centres not stated) as the compound, how does the z-score read?
The z-score was -0.366.

With `CCOC(=O)NN=C1C[C@@H](O)[C@@H](O)[C@@H]2[C@@H]3C(=O)N(c4cccc(Oc5ccccc5)c4)C(=O)[C@@H]3CC[C@H]12` as the compound, how does the z-score read?
Its z-score is 0.471.

Which z-score does the source give for `CCCCC#C[C@@H]1C=C[C@H](Oc2ccc(C(=O)OC)cc2)[C@@H](COC(=O)OCC)O1` here?
The z-score was -0.896.

With `CCCNC(=O)OC[C@H]1O[C@H](CCON=C(C)CCN2CCc3nc(CC)c(CC)cc3C2)C=C[C@@H]1Oc1ccc(OC)cc1` as the compound, how does the z-score read?
Its z-score is 0.77.

With `CCC1=NOC(CCC2CC(OC(=O)NCc3cccc4c3OCO4)CC3(CCCC(COC(=O)NCCc4ccccc4OC)O3)O2)C1` (configuration not stated) as the compound, how does the z-score read?
Its z-score is 1.41.

For `CO[C@@H]1COC(=O)CC=C[C@H](C)[C@H](OC)COC(=O)[C@H](C)NC(=O)CC=C[C@H]1C`, which z-score is on record?
Its z-score is 0.239.

Which z-score does the source give for `C#CCCCON=C1C[C@@H](O)[C@@H](O)[C@@H]2[C@@H]3C(=O)N(C(C)(C)C)C(=O)[C@@H]3CC[C@H]12` here?
Its z-score is -0.049.

Which z-score does the source give for `CCOC(=O)[C@H](Cc1ccccc1)NC(=O)CCC1CC(OC(=O)NCc2ccc3c(c2)OCO3)CC2(CCCC(COC(=O)NCCC(C)C)O2)O1` (some centres not stated) here?
The z-score was -0.549.

With `COC(=O)CC=C[C@@H](C)[C@@H](C=NO[C@H](C)c1cn([C@H](CO)Cc2ccccc2)nn1)NS(=O)(=O)c1ccc(C)cc1` as the compound, how does the z-score read?
The z-score was -0.248.

With `CCN1C(=O)[C@H]2[C@H]3[C@H](O)[C@H](O)CC(=O)[C@@H]3CC[C@H]2C1=O` as the compound, how does the z-score read?
Its z-score is 1.39.

With `CCO[C@H](c1cc(OC)cc([N+](=O)[O-])c1OC)[C@H](C)C=CCC(=O)OC` as the compound, how does the z-score read?
The z-score was 0.347.

With `COC(=O)[C@H](C)NC(=O)CCC1CC(OC(=O)NCCc2ccc(F)cc2)CC2(CCCC(COC(=O)NCc3cccc(C(F)(F)F)c3)O2)O1` (some centres not stated) as the compound, how does the z-score read?
Its z-score is -0.0843.

With `CCOC(=O)[C@H](CC(C)C)NC(=O)CCC1CC(OC(=O)NCc2ccc3c(c2)OCO3)CC2(CCCC(COC(=O)NCc3cccc(C(F)(F)F)c3)O2)O1` (some centres not stated) as the compound, how does the z-score read?
Its z-score is -0.326.

With `COC(=O)[C@H](C)NC(=O)CCC1CC(OC(=O)NCc2ccc3c(c2)OCO3)CC2(CCCC(COC(=O)NCc3cccc(C(F)(F)F)c3)O2)O1` (some centres not stated) as the compound, how does the z-score read?
Its z-score is -0.238.

With `C[C@@H](c1ccccc1)N1C(=O)[C@H]2[C@H]3[C@H](O)[C@H](O)CC(=NO[C@@H]4O[C@H](CO)[C@@H](O)[C@H](O)[C@H]4O)[C@H]3CC[C@H]2C1=O` as the compound, how does the z-score read?
Its z-score is 0.296.

Which z-score does the source give for `CCc1cc2c(nc1CC)CCN(CCC(C)=NO[C@H](C)c1cn([C@H](CO)Cc3ccccc3)nn1)C2` here?
Its z-score is 0.085.

For `O=C1C[C@@H](O)[C@@H](O)[C@@H]2[C@@H]3C(=O)N(Cc4ccccc4)C(=O)[C@@H]3CC[C@@H]12`, which z-score is on record?
The z-score was -0.305.

Which z-score does the source give for `COc1ccc(O[C@H]2C=C[C@@H](c3ccccc3)O[C@@H]2CON=CC[C@@H]2C=C[C@H](OC(C)=O)[C@@H](COC(C)=O)O2)cc1` here?
Its z-score is 0.124.

For `Cc1ccc(S(=O)(=O)n2c3ccccc3c3nnc(C(=O)c4ccccc4)nc32)cc1`, which z-score is on record?
Its z-score is -1.99.

With `CCCNC(=O)OC[C@H]1O[C@H](CCON=C(C)CCC(=O)OC[C@H]2O[C@H](c3ccccc3)C=C[C@@H]2Oc2ccc(OC)cc2)C=C[C@@H]1Oc1ccc(OC)cc1` as the compound, how does the z-score read?
Its z-score is 0.424.

For `COC(=O)CC=C[C@@H](C)[C@H](OCc1cccc(-c2ccccc2)c1)C1CCCCC1`, which z-score is on record?
The z-score was 0.237.

With `O=C(NN=C1C[C@@H](O)[C@@H](O)[C@@H]2[C@@H]3C(=O)N(Cc4ccccc4)C(=O)[C@@H]3CC[C@@H]12)OCc1ccccc1` as the compound, how does the z-score read?
The z-score was 0.257.

For `COc1ccc(COC(=O)NN=C2C[C@@H](O)[C@@H](O)[C@@H]3[C@@H]4C(=O)N(Cc5ccccc5)C(=O)[C@@H]4CC[C@H]23)cc1`, which z-score is on record?
Its z-score is 0.235.

For `COc1ccc(O[C@H]2C=C[C@@H](c3ccccc3)O[C@@H]2CON=C(C)CCC(=O)OC[C@H]2O[C@H](c3ccccc3)C=C[C@@H]2Oc2ccc(OC)cc2)cc1`, which z-score is on record?
The z-score was 0.0976.

With `CCCNC(=O)OC[C@H]1O[C@H](CCON=Cc2ccc(C(=O)N3[C@H](c4ccc(C)cc4)[C@@H](C)CC[C@H]3C(=O)OC)cc2)C=C[C@@H]1Oc1ccc(OC)cc1` as the compound, how does the z-score read?
The z-score was -0.195.

Which z-score does the source give for `CCOC(=O)CCN1C(=O)[C@H]2[C@H]3[C@H](O)[C@H](O)CC(=NNC(=O)OCc4ccccc4)[C@@H]3CC[C@H]2C1=O` here?
The z-score was 0.319.

With `C[C@@H](c1ccccc1)N1C(=O)[C@H]2[C@H]3[C@H](O)[C@H](O)CC(=NOCc4ccccc4)[C@H]3CC[C@H]2C1=O` as the compound, how does the z-score read?
Its z-score is 1.06.

With `COC(=O)CC=C[C@@H](C)[C@@H](C=NOC[C@@H](O)[C@H]1O[C@@H]2OC(C)(C)O[C@@H]2[C@H]1O)NS(=O)(=O)c1ccc(C)cc1` as the compound, how does the z-score read?
The z-score was -0.656.

For `O=C(NN=C1C[C@@H](O)[C@@H](O)[C@@H]2[C@@H]3C(=O)N(C4CCCCC4)C(=O)[C@@H]3CC[C@H]12)OCc1ccccc1`, which z-score is on record?
Its z-score is 0.293.

With `Cc1cc2c(nc1C)CCCCN2CC(C)ON=C[C@@H](C)[C@H](OCc1ccccc1)C(C)C` (some centres not stated) as the compound, how does the z-score read?
The z-score was -1.26.

Which z-score does the source give for `CCOC(=O)[C@H](CC(C)C)NC(=O)CCC1CC(OC(=O)NCc2cccc3ccccc23)CC2(CCCC(COC(=O)NCCC(C)C)O2)O1` (some centres not stated) here?
Its z-score is 0.652.

For `CC(C)CON=C1C[C@@H](O)[C@@H](O)[C@@H]2[C@@H]3C(=O)N(C[C@@H]4CCCO4)C(=O)[C@@H]3CC[C@@H]12`, which z-score is on record?
The z-score was 0.221.

With `C=CC[C@@H]1C=C[C@H](ON=C(C)CCC(=O)OC[C@H]2O[C@H](c3ccccc3)C=C[C@@H]2Oc2ccc(OC)cc2)[C@@H](CO)O1` as the compound, how does the z-score read?
Its z-score is -0.217.

With `CO[C@@H]1COC(=O)CC=C[C@@H](C)[C@@H]2C=C[C@H](O)[C@@H](COC(=O)CC=C[C@H]1C)O2` as the compound, how does the z-score read?
Its z-score is 1.81.

With `COC(=O)[C@H](C)NC(=O)CCC1CC(OC(=O)NCc2cccc3ccccc23)CC2(CCCC(COC(=O)NCC(c3ccccc3)c3ccccc3)O2)O1` (some centres not stated) as the compound, how does the z-score read?
The z-score was 1.17.
